Assay [1] can be described thus: selective activators of receptor GPR55 – imaging, U2OS cells, beta-arrestin-GFP redistribution, primary screen (AID 1961).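 For activation: plate controls were DMSO negative control for no effect and LPI positive control for full effect.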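 Note: U2OS osteosarcoma cells stably expressing GPR55 and beta-arrestin-GFP.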 To be noted: measured here: cytotoxicity, cells analyzed, at 10 µM.
Assay [2] has as its target G-protein coupled receptor 55 (Homo sapiens) (UniProt Q9Y2T6). The description is as above. The settings on record: at 10 µM, stronger effect = higher value.

The campaign covered roughly 290,000 compounds. About 140 (0.048%) were called active.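 Rule for the calls: active = activation above 40% with more than 50 cells counted in the well; inconclusive = wells holding fewer than 50 cells, flagged as toxic or sparse; inactive = the rest.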 Shown is part of a subset that was picked to be rich in actives.

Chain of G-protein coupled receptor 55 (Homo sapiens) (Q9Y2T6 whole entry, looked up): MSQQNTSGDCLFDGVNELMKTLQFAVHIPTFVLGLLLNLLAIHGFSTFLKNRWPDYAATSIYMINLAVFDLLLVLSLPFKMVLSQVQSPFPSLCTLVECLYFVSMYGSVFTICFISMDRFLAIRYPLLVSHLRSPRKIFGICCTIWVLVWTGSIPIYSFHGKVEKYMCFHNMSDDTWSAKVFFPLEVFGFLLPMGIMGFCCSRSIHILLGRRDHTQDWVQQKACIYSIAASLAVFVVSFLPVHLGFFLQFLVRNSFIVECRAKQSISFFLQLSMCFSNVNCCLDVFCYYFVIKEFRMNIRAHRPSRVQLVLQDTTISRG

Regarding `Nc1cc(-c2ccccc2)n2c(n1)nc1ccccc12`, the cell count in assay [1] was 331 cells. In addition, the activation in assay [2] is 0.3% (inactive).

In assay [1], `Cc1ccc(C(=O)NC(=S)/C=C2\N(C)c3ccccc3C2(C)C)cc1` returned a cell count of 272 cells. In addition, the activation in assay [2] was 0.2% (inactive).

Take `CC(NC(=O)Cn1nc(C(F)(F)F)c2c1CCC2)c1ccccc1` (stereo not drawn): the cell count in assay [1] was found to be 371 cells. The activation in assay [2] is -0.2% (inactive).

`Clc1ccc(OCc2cn3ccccc3n2)c2ncccc12` gave a cell count in assay [1] of 448 cells. In addition, the activation in assay [2] is -0.1% (inactive).

In assay [1], `CS(=O)(=O)N(CC(=O)NCCc1ccccc1)C1CCCCC1` displayed a cell count of 388 cells. In assay [2], the activation is -0.1% (inactive).

In assay [1], `CCS(=O)(=O)N1CCC(C(=O)N2CCc3ccccc3C2)CC1` came in with a cell count of 361 cells. For the same molecule, the activation in assay [2] was 0% (inactive).

`CCCCCCCCCCOC(=O)Cn1c(COc2ccccc2OC)[n+](C)c2ccccc21` showed a cell count in assay [1] of 361 cells. The activation in assay [2] is 32.1% (inactive).

Take `CCc1nnc2n1N=C(c1ccc(Cl)cc1Cl)CS2`: the cell count in assay [1] worked out at 325 cells. For the same molecule, the activation in assay [2] is -0.1% (inactive).

For the molecule `COc1ccc(NC(=O)NC2CCCCCCC2)c(OC)c1`, in assay [1], the cell count turned out to be 240 cells. Moreover, in assay [2], the activation is -0.1% (inactive).

The molecule `COc1ccccc1NS(=O)(=O)c1cc([N+](=O)[O-])ccc1N/N=C/c1sc(N2CCOCC2)nc1-c1ccccc1` showed a cell count in assay [1] of 331 cells. Moreover, in assay [2], the activation was 48.8% (active).

As for `CCOC(=O)CSc1nc2c([nH]c3ccccc32)c(=O)n1C`, the cell count in assay [1] worked out at 345 cells. Besides, the activation in assay [2] is -0.1% (inactive).

As to `CC1=NNC(=O)/C1=C\c1cn(-c2ccccc2)nc1-c1ccc(Cl)cc1`, the cell count in assay [1] amounted to 376 cells. Besides, in assay [2], the activation is 30.2% (inactive).

In the case of `CCCCN(CCCC)CC(O)COc1ccccc1Br` (stereo not drawn), the cell count in assay [1] came out at 385 cells. The activation in assay [2] was -0.2% (inactive).

Molecule `CCOc1ccc(OCCOCCN2CCOCC2)cc1` came in with a cell count in assay [1] of 322 cells. Further, in assay [2], the activation was -0.1% (inactive).

Turning to `COc1ccc2cc(CCNC(=O)C3CCCC3)c(=O)[nH]c2c1`, the cell count in assay [1] stood at 307 cells. Moreover, the activation in assay [2] was -0.1% (inactive).

As for `CCc1nn(CC(=O)NCCc2ccc(Cl)cc2)c(=O)c2cccn12`, in assay [1], the cell count amounted to 343 cells. Besides, the activation in assay [2] is 0% (inactive).

Regarding `COc1ccccc1NC(=O)CSCc1ccc([N+](=O)[O-])cc1`, in assay [1], the cell count stood at 415 cells. In addition, the activation in assay [2] is -0.1% (inactive).

In the case of `O=C(N/N=C\c1cccnc1)c1ccc(Cl)cc1Cl`, the cell count in assay [1] was 331 cells. Besides, the activation in assay [2] was 0.3% (inactive).

In assay [1], `CCCc1cc(=O)n2[nH]c(C)c(-c3ccc(OC)cc3)c2n1` registered a cell count of 417 cells. Moreover, in assay [2], the activation was -0.1% (inactive).

Take `COc1cccc(CNC(=O)c2cccc(S(=O)(=O)N3CCN(C)CC3)c2)c1`: in assay [1], the cell count came out at 306 cells. Further, the activation in assay [2] is 0% (inactive).

Turning to `CCN(CC)S(=O)(=O)c1ccc(N2CCOCC2)c(NCC(=O)Nc2ccc(F)cc2)c1`, the cell count in assay [1] is 259 cells. In addition, the activation in assay [2] is -0.1% (inactive).

For `CC(C)(C)C1=CC=C(C(C)(C)C)C(=O)C1=O`, in assay [1], the cell count came out at 365 cells. The activation in assay [2] was 24.1% (inactive).

As to `Cc1ccc(/C=N/Nc2ccc3c(C(F)(F)F)cc(C(F)(F)F)nc3n2)cc1`, the cell count in assay [1] turned out to be 447 cells. The activation in assay [2] was -0.2% (inactive).

In assay [1], `O=[N+]([O-])c1ccc(N/N=C/c2sc(N3CCOCC3)nc2-c2ccccc2)c(S(=O)(=O)Nc2ccccc2Cl)c1` showed a cell count of 413 cells. In assay [2], the activation was 22.5% (inactive).

With `CN(C)c1ccc(C(=O)/C=C/c2ccccc2)cc1`, the cell count in assay [1] was 254 cells. Also, in assay [2], the activation was -0.3% (inactive).

Consider `COc1ccc(CNc2nc(-c3cccnc3)nn2S(C)(=O)=O)cc1`, for which, in assay [1], the cell count was 258 cells. In addition, in assay [2], the activation is 1.3% (inactive).

Turning to `CCOC(=O)CS(=O)(=O)c1nc(-c2ccccc2)cc(C(F)(F)F)n1`, the cell count in assay [1] stood at 302 cells. The activation in assay [2] was 49.8% (active).

In assay [1], `O=C1c2ccccc2C(=O)N1Cc1cccnc1` registered a cell count of 406 cells. Further, the activation in assay [2] was -0.2% (inactive).

In assay [1], `COc1cccc(C2/C(=C(\O)c3ccc4c(c3)OCCO4)C(=O)C(=O)N2CC2CCCO2)c1` (stereo not drawn) yielded a cell count of 382 cells. Moreover, in assay [2], the activation was 0.2% (inactive).

Molecule `COc1ccc2nc(C)cc(SCC(=O)N/N=C/c3ccco3)c2c1` gave a cell count in assay [1] of 330 cells. The activation in assay [2] was 0.2% (inactive).

In assay [1], `CC1CCC(C(C)C)C(OC(=O)Cn2c(-c3ccc(F)cc3)[n+](C)c3ccccc32)C1` (stereo not drawn) yielded a cell count of 272 cells. For the same molecule, the activation in assay [2] was 0.6% (inactive).

In assay [1], `COc1cc(OC)cc(C(=O)N2CCN(c3ccccc3F)CC2)c1` displayed a cell count of 328 cells. The activation in assay [2] is -0.2% (inactive).

For the molecule `Cc1c(C2N3CC4(C)CN2CC(C)(C3)C4=O)c2ccccc2n1C` (stereo not drawn), the cell count in assay [1] amounted to 309 cells. Moreover, the activation in assay [2] is 0.1% (inactive).

Consider `COc1cccc(-n2c(SCC(=O)Nc3cc(C)on3)nc3ccccc3c2=O)c1`, for which, in assay [1], the cell count stood at 336 cells. For the same molecule, the activation in assay [2] is 0.5% (inactive).

`Cc1nn2c(C(F)(F)F)c3c(nc2c1-c1ccccc1)CCC3` had a cell count in assay [1] of 390 cells. The activation in assay [2] is 0.4% (inactive).

In assay [1], `Cc1cccc(OCc2n(CC(=O)OC3CC(C)CCC3C(C)C)c3ccccc3[n+]2C)c1` (stereo not drawn) gave a cell count of 339 cells. The activation in assay [2] is 81.2% (active).

Regarding `CCCCc1ccc(C2C(C#N)=C(N)SC(N)=C2C#N)s1`, the cell count in assay [1] amounted to 340 cells. Further, the activation in assay [2] was 0.2% (inactive).

`Cc1cccc2nc(COc3ccc4ccccc4c3Br)cn12` yielded a cell count in assay [1] of 340 cells. For the same molecule, the activation in assay [2] is 0.4% (inactive).

`CC(C)Cn1c(N)c(C(=O)COC(=O)c2cc(-c3ccco3)nc3ccccc23)c(=O)n(C)c1=O` displayed a cell count in assay [1] of 285 cells. In addition, in assay [2], the activation was -0.1% (inactive).

With `CC(C)OCCCNC(=O)Cc1ccc(F)cc1`, the cell count in assay [1] stood at 376 cells. Also, the activation in assay [2] was -0.2% (inactive).

As to `COCCNC(=O)C(c1ccc(F)cc1)N(C(=O)CCC(=O)Nc1ccccn1)c1cccc(C)c1` (stereo not drawn), the cell count in assay [1] was found to be 316 cells. In addition, in assay [2], the activation is -0.2% (inactive).

For `CCOc1ccccc1CNC(=O)CCc1cn(CC)c2ccccc12`, in assay [1], the cell count turned out to be 381 cells. In addition, the activation in assay [2] was 0.3% (inactive).

Take `CN1/C(=C\C(=S)NC(=O)c2ccccc2Cl)C(C)(C)c2ccccc21`: the cell count in assay [1] was 357 cells. In addition, the activation in assay [2] is -0.2% (inactive).

As to `O=C(O)C1CCCN1C(=O)c1cncc(Br)c1` (stereo not drawn), the cell count in assay [1] was 262 cells. For the same molecule, in assay [2], the activation was -0.2% (inactive).

The molecule `Cc1nn2c(N3CCCC3)c3c(nc2c1-c1ccccc1)CCC3` gave a cell count in assay [1] of 363 cells. In addition, the activation in assay [2] is 0% (inactive).

For `COCc1[nH]c(=S)[nH]c(=O)c1C`, the cell count in assay [1] was found to be 339 cells. Also, in assay [2], the activation was -0.1% (inactive).

The molecule `CCOC(=O)Cn1c(CN2CCN(C(c3ccccc3)c3ccccc3)CC2)nc2c1c(=O)n(C)c(=O)n2C` returned a cell count in assay [1] of 284 cells. Also, the activation in assay [2] is 0.3% (inactive).

Consider `COc1cc(/C=C(\NC(=O)c2ccccc2)C(=O)NCC(=O)O)c([N+](=O)[O-])cc1OC`, for which, in assay [1], the cell count was determined as 349 cells. Further, the activation in assay [2] was -0.1% (inactive).

Consider `O=C(O)c1ccc(NC(=O)c2ccc3c(c2)C(=O)N(c2ccccc2)C3=O)cc1`, for which the cell count in assay [1] was determined as 374 cells. In addition, the activation in assay [2] was -0.1% (inactive).

For `COc1ccccc1P(=O)(c1ccccc1)c1ccc([N+](=O)[O-])cc1` (stereo not drawn), the cell count in assay [1] came out at 384 cells. The activation in assay [2] was 0.2% (inactive).

`CCOc1ccc(NC(=O)C2CC(=O)N(c3cc(C)cc(C)c3)C2)cc1` (stereo not drawn) displayed a cell count in assay [1] of 314 cells. The activation in assay [2] is -0.1% (inactive).

Turning to `CCOc1ccc2nc(SCC(=O)N3c4ccccc4Sc4ccccc43)c(C#N)cc2c1`, the cell count in assay [1] stood at 304 cells. Further, the activation in assay [2] is 112% (active).

`CCOc1ccc(S(=O)(=O)Nc2ccc(C(=O)N3CCCC3)cc2)cc1C(N)=O`: the cell count in assay [1] was 319 cells. The activation in assay [2] is 0% (inactive).

Take `CC(C)N1CCN(Cc2ccc(C#CC(C)(C)O)s2)CC1CCO` (stereo not drawn): the cell count in assay [1] stood at 368 cells. Moreover, the activation in assay [2] is 0.3% (inactive).

In the case of `N#Cc1c2n(c(=S)n(-c3ccc(F)cc3)c1=O)CCCCC2`, the cell count in assay [1] turned out to be 250 cells. Besides, the activation in assay [2] is -0.3% (inactive).

In assay [1], `Cn1c(SCC(=O)NNC(=O)Nc2ccc(Cl)cc2)nnc1-c1ccccc1` had a cell count of 332 cells. Further, the activation in assay [2] was -0.1% (inactive).

In assay [1], `CC1=NNC(=O)/C1=C\c1cn(-c2ccccc2)nc1-c1ccc(F)cc1` showed a cell count of 406 cells. Besides, the activation in assay [2] was 2.4% (inactive).

In the case of `Cc1sc2nc(CSc3nc4ccccc4c(=O)n3CCCN3CCOCC3)[nH]c(=O)c2c1C`, the cell count in assay [1] amounted to 341 cells. In assay [2], the activation was -0.1% (inactive).

As to `Cc1ccc2c(C)c(C(=O)N3CCN(Cc4ccc5c(c4)OCO5)CC3)oc2c1C`, in assay [1], the cell count was found to be 372 cells. Also, the activation in assay [2] was -0.1% (inactive).

These data come from PubChem BioAssay AID1961 (Sanford-Burnham Center for Chemical Genomics, 2009).
